Screening results as filed in PubChem BioAssay.
GC-A act = GC-A (human) enzyme activation; P16066; HEK293 GC-A cells, cGMP TR-FRET, EC30 ANP; 0% at EC30 ANP, 100% saturating ANP; activation, % at 10 µM; 370,000 compounds, 0.14% hits; AID 1671463; in the data active means activation above about 40%
NPR2 activator = GC-B (human) receptor activation; P20594; HEK293-GC-B cells, CNP EC30, cGMP TR-FRET; 0% at EC30 CNP, 100% saturating CNP; activation, % at 10 µM; 370,000 compounds, 0.11% hits;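 active means activation at 10 µM reaching about 35% in either raw or pattern-adjusted values, limit read from the data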
ADAM10 inh = inhibits human ADAM10 | inhibition, % at 7 µM | AID 720582 | 370,000 compounds, 0.62% hits | recombinant ADAM10, EDANS/DABCYL FRET peptide cleavage, 3 h;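 active means inhibition above a per-campaign cutoff equal to the mean of compounds falling between control-based bounds plus 3 SD, cut at about 20% in these data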
ADAM17 inh = ADAM17 inhibition, QFRET primary screen; inhibition, % at 6.95 µM; AID 720648; P78536; 370,000 compounds, 0.83% hits; recombinant ADAM17, EDANS/DABCYL FRET peptide cleavage;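 active means inhibition above the mean of compounds lying between control limits plus 3 SD, set per campaign, cut at about 8.5% in these data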
Target sequence (P78536 215-824 limits assumed): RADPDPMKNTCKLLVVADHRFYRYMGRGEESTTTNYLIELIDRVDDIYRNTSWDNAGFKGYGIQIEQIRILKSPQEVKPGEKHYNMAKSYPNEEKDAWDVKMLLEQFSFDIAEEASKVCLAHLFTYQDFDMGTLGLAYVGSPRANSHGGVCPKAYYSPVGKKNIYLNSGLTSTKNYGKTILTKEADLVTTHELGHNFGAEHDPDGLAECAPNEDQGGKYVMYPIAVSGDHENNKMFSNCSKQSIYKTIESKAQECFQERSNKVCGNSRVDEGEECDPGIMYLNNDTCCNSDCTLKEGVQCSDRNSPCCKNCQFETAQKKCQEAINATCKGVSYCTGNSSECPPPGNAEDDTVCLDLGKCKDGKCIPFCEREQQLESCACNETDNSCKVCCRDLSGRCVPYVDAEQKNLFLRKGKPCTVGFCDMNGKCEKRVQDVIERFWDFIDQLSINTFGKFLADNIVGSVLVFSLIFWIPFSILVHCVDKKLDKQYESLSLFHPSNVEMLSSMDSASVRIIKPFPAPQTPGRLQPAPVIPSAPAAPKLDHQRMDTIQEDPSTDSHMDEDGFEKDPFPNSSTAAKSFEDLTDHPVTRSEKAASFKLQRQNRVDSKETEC
ADAM10 confirm = human ADAM10 inhibition, confirmation; inhibition, % at 6.95 µM; shares compounds with ADAM10 inh; 2,100 compounds, 1% hits; ADAM10 QFRET peptide cleavage, EDANS fluorescence; AID 743208;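 active means inhibition above about 20% chosen separately for each screening run, limit read from the data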
ADAM17 ctr = ADAM17 inhibition, counter-screen for ADAM10 exosite hits; AID 743214; 2,100 compounds, 0.5% hits; shares compounds with ADAM10 inh; ADAM17 QFRET peptide cleavage, EDANS fluorescence; inhibition, % at 6.95 µM;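 active means mean triplicate inhibition above the solvent-only control wells' mean plus 3 SD, cut at about 12% in these data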
ADAM10 ctr = inhibits human ADAM10 in ADAM17 exosite counter-screen; shares compounds with ADAM17 inh; recombinant ADAM10, EDANS/DABCYL FRET peptide cleavage, 3 h; inhibition, % at 6.95 µM; 2,900 compounds, 47% hits; AID 743256;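 active means mean inhibition over the triplicate runs exceeds the activity threshold set in the earlier primary screen, cut at about 20% in these data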
ADAM17 confirm = confirmation of inhibitors of human ADAM17 | shares compounds with ADAM17 inh | recombinant ADAM17, EDANS/DABCYL QFRET peptide cleavage | inhibition, % at 6.95 µM | 2,900 compounds, 65% hits | AID 743257;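 active means mean inhibition across replicates above the hit cutoff set in the primary screen, cut at about 8.5% in these data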
Numbers stand for hits; 0 = inactive; - = no result shown; ! = not confirmed by another sample. In the library only some 1.3% were active in any assay of this set; here they are far more common.

SMILES	GC-A act	NPR2 activator	ADAM10 inh	ADAM17 inh	ADAM10 confirm	ADAM17 ctr	ADAM10 ctr	ADAM17 confirm
O=C(NCC1CC1)c1cc2c(c(-c3cccc(-c4ccccc4F)c3)n1)[C@@H](CCO)N(C(=O)CC1CC1)C2	0	0	35	10	0	0	0	9.6
O=C(NC(Cc1c[nH]c2ccccc12)C(=O)Nc1ccc(OC(F)(F)F)cc1)c1cccs1 (centres undefined)	0	0	25	12	0	0	59	30
CN(C)CC(C)(C)CN=Cc1c(O)[nH]c2ccccc12	0	0	0	0	-	-	-	-
Cc1ccc(SCCNC(=O)c2ccc(C)c(S(=O)(=O)Nc3cccc(C)c3)c2)cc1	0	0	27	12	0	0	30	17
COc1c2ccc(OCC/C(C)=C/C(=O)C=C(C)C)cc2nc2occc12	0	0	0	0	-	-	-	-
Cc1c(CCO)c(=O)n2n1CCCC2	0	0	0	0	-	-	-	-
CC(=O)Nc1ccc(OCC(=O)c2cc(C)ccc2C)cc1	0	0	0	0	-	-	-	-
Cc1onc(-c2c(Cl)cccc2Cl)c1C(=O)N[C@@H]1C(=O)N2[C@@H]1SC(C)(C)[C@@H]2C(=O)O	0	0	21!	9.6!	0	0	0	0
CNC(=O)CCc1[nH]c2ccccc2c1Sc1ccccc1	0	0	20	9.1	0	0	0	0
N#C/C(=C\c1ccccc1)C(=O)NNS(=O)(=O)c1cccc([N+](=O)[O-])c1	0	0	69	35	0	0	0	0
CC(C)C[C@H]1CNC(=S)N1C[C@H]1CCCN1C[C@H](CC(C)C)N1C[C@H](Cc2ccc(O)cc2)N(CC2CCCCCC2)C1=S	0	0	0	0	-	-	-	-
CCc1c(C#N)c(SCCC(=O)Nc2ccc(F)cc2)nc2c1C(=O)CC(C)(C)C2	0	0	31	10.0	0	0	33	13
CC1(C)CC(=O)C2=C(C1)N=C1c3ccccc3C(=O)C1C2c1ccc(Cl)cc1 (centres undefined)	0	0	0	0	-	-	-	-
CCN(CC(=O)Nc1cccc(OC)c1)CC(=O)Nc1ccc(Br)c(C)c1	0	0	23	12	0	0	45	16
COc1ccc(OC)c(S(=O)(=O)N2CCCCC2C(=O)N2CCN(c3ccc(F)cc3)CC2)c1 (centres undefined)	0	0	0	0	-	-	-	-
CC1CCN(S(=O)(=O)c2ccc(NC(=O)CN3C(=O)NC(C)(c4ccccc4)C3=O)cc2)CC1 (centres undefined)	0	0	0	0	-	-	-	-
C=CCN(c1ccccc1OC)S(=O)(=O)c1cccc(C(=O)OCC(=O)N2CCOCC2)c1	0	0	0	0	-	-	-	-
Cc1ccc(S(=O)(=O)Nc2ccc3ccccc3c2)cc1	0	0	24	17	0	0	0	0
COC(=O)C[C@H]1CC[C@@H]2[C@@H](COc3ccc(NC(=O)c4ccno4)cc3C(=O)N2C)O1	0	0	0	0	-	-	-	-
COc1ccc(N2CCC(CNC(=S)Nc3cccc(OC)c3)C2)cc1 (centres undefined)	0	0	20	8.8	0	0	0	11
C#CCN(C[C@@H]1[C@@H](OC(=O)NCc2ccc(OC)c(OC)c2)[C@@H](OC(=O)NCc2ccc(OC)c(OC)c2)CN(C(=O)OC(C)C)N1C(=O)OC(C)C)S(=O)(=O)c1ccc(C)cc1	0	0	26.9	11.2	0	0	43.2	22.1
CC(C)(C)S(=O)N1Cc2cc(C(=O)NCC(F)(F)F)nc(-c3cccc(-c4cccc(F)c4)c3)c2[C@@H]1CCO (some centres undefined)	0	0	27	15	0	0	0	0
Cc1ccc(OCC(=O)NNC(=O)c2ccoc2C)c(Br)c1	0	0	0	0	-	-	-	-
CCOC(=O)C1CCCN(C(=O)c2cccc(S(=O)(=O)N(Cc3ccccc3)c3ccccc3OC)c2)C1 (centres undefined)	0	0	30.1	14.4	0	0	24.5	12.0
Nc1nc(-c2ccccc2)c(N=Nc2cccc3ccccc23)s1	0	0	0	0	-	-	-	-
O=C(C(=Cc1ccc(F)cc1)c1ccccc1)c1ccc(O)cc1	68	0	24	9.6	0	0	27	11
